# Records with an inconclusive call do not appear. Active and inactive are the calls of the source. Unless noted, no rule for the calls is given here.
# Tests used:
# [1] = qHTS profiling of the MIPE4 collection as inhibitors of Plasmodium falciparum (3D7) proliferation (AID 743344);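 also: scaled between DMSO vehicle wells and 0.29 µM artemisinin as full inhibition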; settings: P. falciparum 3D7 in erythrocytes, SYBR Green DNA fluorescence, 72 h; at 28.5 µM unless noted
# Procedure, shortened: (§1)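 Parasite DNA was quantified by SYBR Green I fluorescence (ex 485, em 535 nm) after overnight lysis in saponin/Triton buffer at room temperature. Cultures at 0.3% parasitemia and 2.5% hematocrit were first exposed to compound for 72 h at 37 C; signals were normalised to artemisinin (0.29 uM) and vehicle wells.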
# [2] = High-throughput drug toxicity screening in the BPDCN cell line Gen2.2 (AID 1224824); settings: Gen2.2 BPDCN cells; at 45.8 µM (top of the series) unless noted;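 also: cells exposed to compounds for 48 h before reading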
# Procedure, shortened: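 CellTiter-Glo luminescence read after 48 h compound exposure at 37 C defines viability; percent activity set with DMSO as 100% and bortezomib (9.2 uM final) as 0%. 500 exponentially growing cells per well, RPMI plus 10% FBS.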
# [3] = High-throughput drug toxicity screening in the BPDCN cell line Cal-1 (AID 1224825); settings: Cal-1 BPDCN cell viability, qHTS; at 45.8 µM (top of the series) unless noted
# Procedure, shortened: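 CellTiter-Glo luminescence after 48 h compound exposure; percent activity scaled with DMSO as 100% and bortezomib (9.2 uM final) as 0%. Cal-1 cells seeded at 500/well in RPMI, 10% FBS, no phenol red.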
# [4] = qHTS assay for measurement of the activity of small molecule inhibitors on Zika virus induced Caspase-3 activity in human iPSC derived neural progenitor cells (hNPCs) (AID 1224857; active = well fitted curve in the direction sought with a large enough effect; an effect the other way counts as inactive or inconclusive; also: % of control where 0% means no effect; nearly all actives have a fitted effect of over 65% in size)
# Procedure, shortened: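 After overnight (16–20 h) culture at 350 cells/well, hNPCs get compound, then ZIKV 2 FFU/cell one hour later. Six hours on, Caspase-Glo 3/7 is added and luminescence measured.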
# [5] = qHTS assay for measurement of the activity of small molecule inhibitors on Zika virus induced Caspase-3 activity in human astrocytoma cells (AID 1224859; active = well fitted curve in the direction sought with a large enough effect; an effect the other way counts as inactive or inconclusive;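 also: plate controls were ZIKV-infected untreated cells for no effect and uninfected cells for full effect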)
# Procedure, shortened: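 Inhibition of Zika-induced caspase-3/7 activity: SNB-19 cells, 1 h compound pretreatment, ZIKV 2 FFU/cell for 6 h at 37 C, Caspase-Glo luminescence read-out.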
# [6] = qHTS Screen of the MIPE 4.0 Collection Against Ewings Sarcoma (RDES) (AID 1259252; active = well fitted curve in the direction sought with a large enough effect; an effect the other way counts as inactive or inconclusive; also: nearly all actives have a fitted effect of over 35% in size; also: potency is read from the fitted curve at half-maximal effect)
# Procedure, shortened: (§2)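 Log-phase cells in RPMI with 5% FBS attached for 4 h, then received compounds as a titration for 48 h at 37C, 5% CO2. Viability was read by CellTiter-Glo luminescence and normalized to DMSO and no-cell wells.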
# [7] = qHTS Screen of the MIPE 4.0 Collection Against Ewings Sarcoma (TC71) (AID 1259253; active = well fitted curve in the direction sought with a large enough effect; an effect the other way counts as inactive or inconclusive; also: nearly all actives have a fitted effect of over 40% in size; also: potency is read from the fitted curve at half-maximal effect)
# Procedure, shortened: as §2
# [8] = qHTS Screen of the MIPE 4.0 Collection Against Ewings Sarcoma (EW8) (AID 1259255; active = well fitted curve in the direction sought with a large enough effect; an effect the other way counts as inactive or inconclusive; also: nearly all actives have a fitted effect of over 35% in size; also: potency is read from the fitted curve at half-maximal effect;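 as to viability: 100% = DMSO-treated cells and 0% = medium-only wells without cells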)
# Procedure, shortened: as §2
# [9] = qHTS profiling of the MIPE4 collection as inhibitors of Plasmodium falciparum (DD2) proliferation (AID 743345); settings: P. falciparum Dd2 in erythrocytes, SYBR Green DNA, 72 h; at 28.5 µM unless noted
# Procedure, shortened: as §1
# [10] = qHTS profiling of the MIPE4 collection as inhibitors of Plasmodium falciparum (DD2) proliferation (Rep 2) (AID 743346); settings: P. falciparum Dd2 in erythrocytes, SYBR Green DNA, 72 h; at 28.5 µM unless noted
# Procedure, shortened: as §1
# [11] = qHTS Assay for Identifying Gametocytocidal Compounds (AID 743244; active = well fitted curve in the direction sought with a large enough effect; an effect the other way counts as inactive or inconclusive; also: potency is read from the fitted curve at half-maximal effect); settings: P. falciparum 3D7 stage III-V gametocytes, alamarBlue, 72 h; max response: stronger effect = lower value
# Procedure, shortened: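 Using 20,000 stage III–V 3D7 gametocytes per well, compounds were incubated 72 h under 37 °C/5% CO2. Viability was then assessed by 24 h alamarBlue reduction, measured fluorometrically at 525/598 nm.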
# [12] = qHTS profiling for inhibitors of Plasmodium falciparum (3D7) proliferation (AID 743322);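 also: infected erythrocytes exposed to compound for 72 h before lysis; 100% = DMSO vehicle wells and 0% = 0.29 µM artemisinin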; settings: P. falciparum 3D7 proliferation; at 28.7 µM (top of the series)
# Procedure, shortened: as §1
# [13] = qHTS profiling for inhibitors of Plasmodium falciparum (DD2) proliferation (AID 743323); settings: lower = more inhibition; at 28.7 µM (top of the series)
# Procedure, shortened: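 Parasite proliferation measured via DNA-dye fluorescence, as uninfected erythrocytes lack DNA. Cultures at 0.3% parasitemia and 2.5% hematocrit incubated 72 h with compound; signal scaled between vehicle and 0.29 uM artemisinin wells.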
# [14] = qHTS profiling for inhibitors of Plasmodium falciparum (HB3) proliferation (AID 743324; active = well fitted curve in the direction sought with a large enough effect; an effect the other way counts as inactive or inconclusive;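 also: 100% = DMSO vehicle wells and 0% = artemisinin-treated control wells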); settings: Plasmodium falciparum HB3 blood-stage proliferation; at 28.7 µM (top of the series)
# Procedure, shortened: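 SYBR Green fluorescence (485 ex/535 em) of lysed cultures, incubated overnight at room temperature in the dark, quantifies parasite DNA. Infected erythrocytes at 0.3% parasitemia and 2.5% hematocrit were exposed 72 h; values normalized to DMSO and 0.29 uM artemisinin controls.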
# [15] = qHTS profiling of the MIPE4 collection as inhibitors of Plasmodium falciparum (HB3) proliferation (AID 743347);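 also: plate controls were DMSO vehicle wells for no effect and artemisinin wells for full effect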; settings: P. falciparum HB3 in erythrocytes, SYBR Green DNA, 72 h; at 28.5 µM unless noted
# Procedure, shortened: as §1
# [16] = qHTS assay for cell viability of HEK293 cells (AID 743288; active = well fitted curve in the direction sought with a large enough effect; an effect the other way counts as inactive or inconclusive; also: % is scaled to controls: 0 for no effect and ±100 for the full control effect; nearly all actives have a fitted effect of over 50% in size); settings: ATP luminescence (CellTiter-Glo), 18 h, stronger effect = lower value
# Procedure, shortened: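 Readout is luciferase-coupled ATP content (CellTiter-Glo luminescence, 30 min room temperature) as a measure of metabolically competent cells. Parental HEK293 cells were plated 5 h or more before compound addition, then treated 18 h at 37 C.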
SMILES,"parasite growth, % of DMSO control [1]","cell viability, % of control (lower = more cytotoxic) [2]",viability (% of control) [3],Potency [4],Potency [5],Potency [6],Potency [7],Potency [8],"parasite growth remaining, % of DMSO control (lower = more inhibition) [9]","parasite growth, % of control (lower = inhibition) [10]",Potency [11],remaining parasite growth % (stronger effect = lower value) [12] [%],"activity, percent of control [13] [%]","remaining proliferation (% of control), lower = more inhibition [14] [%]","growth, % of control [15]",max response [16]
OC[C@H]1OC(O)C[C@@H](O)[C@H]1O (stereo partly specified),96.9%,118%,115%,inactive,inactive,inactive,inactive,inactive,–,–,–,–,–,–,–,–
NC(=O)N1CCC(CC(=O)N2CCC([C@H]3c4ncc(Br)cc4CCc4cc(Cl)cc(Br)c43)CC2)CC1,5.47%,82.6%,6.4%,inactive,inactive,20900 nM (active),16600 nM (active),16600 nM (active),10.6%,13.1%,–,–,–,–,–,–
COC(=O)C1C2CC3c4[nH]c5cc(OC)ccc5c4CCN3CC2CC(OC(=O)c2cc(OC)c(OC)c(OC)c2)C1OC (stereo unspecified),10.2%,120%,78.7%,inactive,inactive,2640 nM (active),2640 nM (active),2960 nM (active),–,20%,42900 nM (active),1.2,9.89,2.79,9.05%,–
C=CC1=C(C(=O)O)N2C(=O)[C@@H](NC(=O)C(=NO)c3csc(N)n3)[C@H]2SC1,92.8%,116%,105%,inactive,inactive,inactive,inactive,inactive,95.1%,103%,–,–,–,–,–,–
OC[C@@H](O)[C@@H](O)[C@H](O)[C@@H](O)CO,100%,201%,126%,inactive,inactive,inactive,inactive,inactive,91.5%,92%,–,–,–,–,70.6%,-5.81% (inactive)
CC(=O)NC(CS)C(=O)O (stereo unspecified),101%,87%,93.6%,inactive,inactive,inactive,inactive,inactive,97.9%,118%,–,–,–,–,60.7%,–
NC(=O)Nc1cc(-c2ccc(CN3CCOCC3)cc2)sc1C(N)=O,27.3%,26.1%,6.64%,inactive,inactive,4690 nM (active),332 nM (active),93.5 nM (active),46.5%,33%,–,–,–,–,33.4%,–
CCOC(=O)N1CCN([N+]([O-])=NOc2ccc([N+](=O)[O-])cc2C#N)CC1,10.5%,17.2%,10.9%,inactive,inactive,2090 nM (active),2640 nM (active),2350 nM (active),23.5%,17.1%,–,–,–,–,19.1%,–
CC1(C)O[C@@H]2C[C@H]3[C@@H]4CCC5=CC(=O)C=C[C@]5(C)[C@@H]4[C@@H](O)C[C@]3(C)[C@]2(C(=O)CO)O1,7.1%,97.8%,46.1%,inactive,inactive,inactive,inactive,inactive,49.3%,7.43%,–,–,–,–,5.96%,–
C[C@@H](NCc1cc2ccccc2[nH]1)c1cccc2ccccc12,41.8%,171%,108%,inactive,inactive,inactive,inactive,inactive,83.3%,71.9%,–,–,–,–,36.4%,–
COc1cc2ncnc(Nc3cccc(Br)c3)c2cc1OC,8.2%,64%,5.16%,inactive,inactive,132 nM (active),590 nM (active),1480 nM (active),37.1%,48.9%,–,–,–,–,8.18%,–
COc1ccc([C@@H]2CNC(=O)C2)cc1OC1CCCC1,106%,107%,108%,inactive,inactive,833 nM (active),2350 nM (active),9350 nM (active),96.4%,67%,–,–,–,–,102%,–
C=C1CCC2[C@](C)(CO)C(O)CC[C@]2(C)C1CC=C1C(=O)OCC1O (stereo partly specified),94.9% [at 57.5 µM],83.8% [at 92.2 µM],110% [at 92.2 µM],inactive,inactive,inactive,inactive,inactive,85.2% [at 57.5 µM],92.9% [at 57.5 µM],–,–,–,–,46.9% [at 57.5 µM],–
Oc1cc(-c2nc(-c3ccccc3)[nH]c2-c2ccncc2)ccc1Cl,5.77%,3.91%,5.51%,inactive,inactive,18700 nM (active),26400 nM (active),23500 nM (active),9.67%,8.42%,–,–,–,–,3.61%,–
O=C(C=CC#Cc1cccc(NS(=O)(=O)c2ccccc2)c1)NO,5.45%,4.86%,3.48%,inactive,inactive,1870 nM (active),1320 nM (active),935 nM (active),7.17%,8.22%,–,–,–,–,4.3%,–
CCCCCN=C(N)NN=Cc1c[nH]c2ccc(OC)cc12,7.63%,38.7%,11.8%,inactive,inactive,6620 nM (active),10500 nM (active),6620 nM (active),7.01%,22.5%,–,–,–,–,6.26%,–
NC(=O)c1ncn([C@@H]2O[C@H](CO)[C@@H](O)[C@@H]2O)c1O,109%,113%,102%,inactive,inactive,inactive,inactive,inactive,33.1%,102%,–,–,–,–,71.4%,–

# From PubChem BioAssay (NCATS)
